The values below come from PubChem BioAssay (NCI).

The panel holds about 83,000 compounds, 20% with a hit somewhere; the sample as a whole holds those more often.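 Cell lines were cultured in 96-well plates, exposed to a single compound concentration, and assessed for percent growth 48 hours later.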 A number with no mark means an inactive call. The source made the active and inactive calls. The calls were made as follows: active = growth percent below 10; inactive = the rest.

Common to all, as to assay: NCI-60 one-dose screen, 48 h (100 = growth as untreated, 0 = no growth, -100 = all killed)
What all share (conditions): 10 µM unless noted

Assay [1] has as its system SR leukemia.
The subject of assay [2] is OVCAR-8 ovarian.
The test system of assay [3] is OVCAR-5 ovarian.
Assay [4] relates to OVCAR-4 ovarian.
Assay [5] has as its system SK-OV-3 ovarian.
Assay [6] deals with IGROV1 ovarian.
In assay [7] the test system is OVCAR-3 ovarian.
The subject of assay [8] is HS 578T breast.
Assay [9] has as its system NCI/ADR-RES ovarian.
Assay [10] concerns T-47D breast.
For assay [11], the system named is BT-549 breast.
The subject of assay [12] is MDA-MB-435 melanoma.
The subject of assay [13] is SW-620 colon.
In assay [14] the test system is MCF7 breast.
Assay [15] concerns HCT-116 colon.
Assay [16] relates to HCC-2998 colon.
Assay [17] concerns KM12 colon.

For the compound `CN1CCN(C(=O)OCc2ccc3c(Cl)cc(Cl)c(O)c3n2)CC1`, the growth in assay [1] was 14%; in assay [2] it was 45.1%; in assay [3], 106%; in assay [4], 46.8%; in assay [5], 88.7%; in assay [6], 56.6%. Besides, the growth in assay [7] was 50.9%; in assay [8], 80.2%; in assay [9], 15%; in assay [10], 58.6%; in assay [11], 87%; in assay [12], 60.5%. The growth in assay [13] was 52.4%; in assay [14], 43.6%; in [15], 32.9%; in [16], 74.4%; in assay [17], 48.7%.
For the compound `Cc1ccc(-c2nc3nc(-c4ccccc4)nc(N4CCNCC4)c3o2)cc1`, the growth in assay [1] was -43% (active); in [2], -73.8% (active); in assay [3], -89.8% (active); in [4], -82% (active); in assay [5] it was -99.6% (active); in assay [6], -76.7% (active). The growth in assay [7] was -89.7% (active); in assay [8] it was -51.4% (active); in [9], -58.1% (active); in assay [10], -68.4% (active); in assay [11], -71.9% (active); in assay [12], -87.4% (active). Moreover, the growth in assay [13] is -69.4% (active); in assay [14] it was -66.2% (active); in assay [15], -77.1% (active); in assay [16] it was -86.8% (active); in [17], -87.9% (active).
Consider `C=C1C(=O)O[C@H]2[C@H]1CC/C(COC(=O)NCc1ccc(Cn3c(=O)sn(CCI)c3=O)cc1)=C\CC[C@@]1(C)O[C@@H]21`, for which the growth is -2.32% (active) in assay [1]; 89.4% in [2]; 82% in assay [3]; 32.1% in assay [4]; 109% in [5]; -75.5% (active) in [6]. In addition, the growth in assay [7] was -55.4% (active); in assay [8], 94.3%; in assay [9], 101%; in [10], 27.1%; in [11], 69.8%; in assay [12] it was 57.1%. In addition, the growth is -2.89% (active) in [13]; 24.7% in [14]; 20% in assay [15]; 107% in assay [16]; 91.5% in assay [17].
Take `CCCCCCCCn1ccc2cc(NC(=O)CN3CCN(c4nc(C)cc(Cl)n4)CC3)ccc21`: the growth in assay [1] was 23.5%; in assay [2], 106%; in assay [3], 102%; in [4] it was 83.7%; in [5] it was 110%; in assay [6], 74.4%. In addition, the growth in assay [7] is 109%; in [8], 89.9%; in [9], 93.2%; in [10], 83.4%; in assay [11] it was 101%; in assay [12], 97.7%. Besides, the growth was 90.2% in assay [13]; 78.1% in assay [14]; 82.2% in assay [15]; 103% in assay [16]; 91.9% in assay [17].
On to `COP(=O)(OC)C(C)(C)CC(=O)CC(C#N)(C#N)C(C#N)C#N`, for which the growth is 95.5% in assay [1]; 105% in assay [2]; 94.4% in assay [3]; 116% in assay [4]; 101% in assay [5]; 110% in assay [6]. Besides, the growth was 114% in [7]; 104% in assay [8]; 98.4% in assay [9]; 106% in assay [10]; 96.2% in [11]; 104% in [12]. The growth is 104% in assay [13]; 92.1% in assay [14]; 92.4% in assay [15]; 92.6% in assay [16]; 104% in [17].
On to `COc1cc(-c2cc(-c3cccs3)c(C#N)c(N3CCOCC3)n2)cc(OC)c1OC`, for which the growth is -1.19% (active) in [1]; 74.3% in assay [2]; 96.4% in assay [3]; 85.8% in assay [4]; 141% in [5]; 73.5% in assay [6]. Besides, the growth in [7] is 149%; in assay [8], 90.6%; in assay [9], 58.2%; in [10], 89%; in assay [11], 75.8%; in [12], 92.8%. For the same compound, the growth in assay [13] was 4.28% (active); in [15] it was 51.7%; in [16] it was 86.4%; in [17], 105%.
On to `O=C1c2c(c3c4ccc(Br)cc4oc3c3[nH]c4ccccc4c23)C(=O)N1O`, for which the growth was 8.52% (active) in [1]; 47.6% in assay [2]; 95.9% in assay [3]; 66% in [4]; 79.1% in assay [5]; 25.3% in assay [6]. For the same compound, the growth is 21.3% in [7]; 18% in [8]; 56.2% in assay [9]; 11.8% in assay [10]; 27.6% in assay [11]; 19.1% in [12]. For the same compound, the growth in [13] was 37.3%; in [14], 22.4%; in [15], 17.9%; in assay [16], 66.9%; in [17], 17.1%.
With `Brc1c2c(c(Br)c3ccccc13)CCCC2`, the growth in assay [1] is 99%; in assay [2], 91%; in assay [3], 104%; in [4], 112%; in [5], 89.5%; in assay [6], 98.1%. For the same compound, the growth in [7] was 110%; in assay [8], 95.5%; in assay [9] it was 107%; in [10] it was 84.4%; in assay [11], 112%; in assay [12], 111%. The growth is 103% in assay [13]; 96% in assay [14]; 91.4% in assay [15]; 110% in assay [16]; 102% in assay [17].
As for `CCCCNC(=O)Oc1ccc(/C(=C(/CC)Cc2ccccc2)c2ccc(OCCN3CCCCCC3)cc2)cc1`, the growth in [1] is -24.6% (active); in [2], 14%; in assay [3], 73.6%; in assay [4], 32.9%; in [5], 82.7%; in assay [6], 42.3%. The growth is 72.2% in assay [7]; 56.6% in assay [8]; 53.8% in assay [9]; -24.9% (active) in assay [10]; 87.3% in [11]; 61.5% in assay [12]. In addition, the growth in assay [13] is 25.1%; in assay [14], 0.876% (active); in [15], -76.3% (active); in assay [16] it was 34%; in [17], 37.5%.
With `CN1CCN(c2ccc(NC(=O)c3cncnc3Nc3ccc(OCc4ccccn4)c(Cl)c3)cc2)CC1`, the growth in assay [1] was 4.59% (active); in assay [2] it was 15.2%; in assay [3] it was 46.4%; in assay [4], 61.8%; in [5], 99.4%; in assay [6], 79.4%. Further, the growth in assay [7] is 70.6%; in [8] it was 67.4%; in assay [9], 70.5%; in [10] it was 53.7%; in assay [11], 77.9%; in [12], -60.2% (active). The growth in [13] is 4.15% (active); in [14], 26.5%; in assay [15], -48% (active); in assay [16], 67.4%; in assay [17], 49.3%.
On to `CC(C)CCNC(=O)Cn1cccc(NC(=O)OCc2ccccc2)c1=O`, for which the growth was 107% in assay [1]; 104% in assay [2]; 127% in assay [3]; 98.7% in [4]; 101% in assay [5]; 107% in [7]. Also, the growth in [8] is 103%; in assay [9] it was 93.9%; in [10] it was 104%; in assay [11], 110%; in assay [12] it was 115%; in assay [13], 108%. Also, the results for the growth in assay [14], in assay [15] and in [17] were 95.1%, 110% and 107%, respectively.
For the compound `Cc1ccc(Cc2cnc(NC(=O)c3cc(Br)cs3)s2)cc1`, the growth in assay [1] is 18.2%; in assay [2], 82.7%; in [3], 94.2%; in [4], 77.3%; in assay [5], 64.9%; in [6], 49.6%. Moreover, the growth is 61.9% in assay [7]; 73.2% in assay [8]; 33.5% in assay [9]; 44.4% in assay [10]; 37.1% in assay [11]; -16.5% (active) in [12]. Besides, the growth in assay [13] is 42%; in assay [14], 30.3%; in [15] it was 32.9%; in assay [16] it was 82.9%; in assay [17] it was 47.3%.
For `O=C1/C(=C/c2ccc(-c3ccc(Br)cc3)o2)SC(=S)N1CCc1ccc(O)cc1`, the growth in assay [1] is 19.2%; in [2] it was 4.49% (active); in assay [3] it was 86%; in assay [4], 38.3%; in [5] it was 76.2%; in [6], 45.2%. Besides, the growth in assay [7] is 44.3%; in [8], 59.7%; in assay [9], 81.7%; in assay [10], 58.4%; in assay [11], 77.8%; in [12] it was 48.8%. Also, the growth is 81.2% in assay [13]; 82.6% in assay [14]; 75.2% in assay [15]; 93.6% in assay [16]; 42.9% in [17].
On to `N#Cc1c(-c2ccc(Cl)cc2)nc(SCC(=O)NC2=NN=C(c3ccccc3)CS2)[nH]c1=O`, for which the growth was 42.7% in assay [1]; 101% in assay [2]; 112% in assay [3]; 83.4% in assay [4]; 47.5% in assay [5]; 90.4% in assay [6]. The growth was 83.7% in [7]; 93.7% in assay [8]; 86.7% in [9]; 41.4% in assay [10]; 91.3% in [11]; 29.5% in assay [12]. The growth in [13] was 91.6%; in assay [14] it was 47.8%; in assay [15], 80.6%; in assay [16], 89.6%; in assay [17], 83.8%.
`O=Cc1ccc([N+](=O)[O-])s1`: the growth was 63.2% in assay [1]; 87.1% in assay [2]; 93.7% in assay [3]; 98.3% in assay [4]; 109% in assay [5]; 79.8% in assay [6]. Moreover, the growth in assay [7] was 105%; in assay [8], 113%; in assay [9] it was 95.2%; in assay [10] it was 82.8%; in assay [11] it was 102%; in assay [12], 110%. Moreover, the growth in [13] is 62.5%; in assay [14], 47%; in [15], 46.4%; in assay [16] it was 100%; in [17] it was 102%.
On to `COc1ccc(/C=N/NC(=O)CCN2c3ccccc3Sc3ccccc32)cc1`, for which the growth in assay [1] is 33.8%; in assay [2], 99.3%; in [3] it was 86.3%; in assay [4] it was 89.6%; in assay [5] it was 97.1%; in [6], 66.3%. In addition, the growth in [7] was 76.4%; in assay [8], 85.9%; in [9] it was 69.4%; in assay [10] it was 81.5%; in assay [11], 84.8%; in [12], 8.72% (active). The growth in assay [13] is 57.4%; in assay [14], 42.7%; in assay [15] it was 69.4%; in assay [16] it was 92.3%; in assay [17], 53.8%.
For the compound `N#CC1=C(c2ccc(Cl)cc2)Nc2c(c(-c3ccc(Cl)cc3)nn2-c2ccccc2)C12C(=O)Nc1ccc(Cl)cc12` (stereo unspecified), the growth in assay [1] was 14.1%; in [2], 49.2%; in assay [3] it was 71.6%; in assay [4], 41.8%; in assay [5] it was 86.5%; in assay [6], 36.7%. Further, the growth in assay [7] is 55.3%; in assay [8], 57.1%; in assay [9], 52.8%; in assay [10] it was 42.3%; in [11] it was 31.7%; in [12] it was 55.1%. For the same compound, the growth in assay [13] is 54.8%; in assay [14] it was 33.2%; in [15], 26.1%; in assay [16], 69.1%; in assay [17], 27.7%.
